± gives the uncertainty stated by the source. Whole data set: some 9,900 compounds, median “viability index relative to DMSO control” near 1, cut for the lowest 2% near 0.85. For the sample, the lowest values were picked, then their nearest neighbours and some compounds at random.
System: Plasmodium falciparum NF54 stage V gametocytes
Test: viability index relative to DMSO control (fraction); higher = less gametocyte killing
Conditions: 2.5 µM, incubation time: 72 h
Summary of the method: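 P. falciparum NF54 stage V gametocytes in serum-free screening medium (0.75% gametocytemia, 1.25% hematocrit, 10 µl) were incubated with compound at 2.5 µM in 1,536-well plates for 72 hr at 37°C under low oxygen. Then 3 µl of 2.5 µM MitoTracker Red CMXRos plus 0.13% saponin was added for one to two hours. One field per well was imaged, 20–70 µm2 red particles were counted, and the viability index was the count divided by the plate mean of DMSO wells.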

[1] = library set: Broad Institute DOS
[2] = library set: Broad Institute Blood Stage

Structure (SMILES)	viability index [1]	viability index [2]
Cc1ccc(S(=O)(=O)N(C)C[C@H]2Oc3cc(C#CC4CCCC4)ccc3S(=O)(=O)N([C@H](C)CO)C[C@@H]2C)cc1	0.676 ± 0.26	
CC(C)NC(=O)Nc1ccc2c(c1)C(=O)N(C)[C@H]1CC[C@@H](CC(=O)NCc3ccc(F)cc3)O[C@H]1CO2	0.814 ± 0.17	
Cc1ccccc1-c1ccc([C@@H]2[C@H](CO)N3CCCCN(S(=O)(=O)Cc4ccccc4)C[C@@H]23)cc1	0.74 ± 0.039	
COCC#Cc1ccc([C@@H]2[C@@H](CO)N3CCCCN(Cc4cccnc4)C[C@@H]23)cc1	1.06 ± 0.14	
N#Cc1cccc(-c2ccc3c(c2)[C@H]2[C@H](CCN2S(=O)(=O)c2ccc(F)cc2)[C@@H](CO)N3)c1	0.949 ± 0.023	
O=C(C[C@H]1CC[C@@H]2[C@H](COC[C@H](O)CN2Cc2ccc(C(F)(F)F)cc2)O1)N1CCc2ccccc2C1	0.846 ± 0.011	
CC(C)(C)[S@@](=O)N1Cc2cc(C(=O)NC3CCC3)nc(-c3cccc(Br)c3)c2[C@H]1CCO	0.994 ± 0.058	
CCCN(C)C[C@@H]1Oc2ncc(-c3cccc(OC)c3)cc2C(=O)N([C@H](C)CO)C[C@@H]1C	0.691 ± 0.3	
C[C@H](CO)N1C[C@H](C)[C@H](CN(C)Cc2ccc(Oc3ccccc3)cc2)Oc2ccc(N(C)C)cc2C1=O	1.01 ± 0.043	
CCS(=O)(=O)N1CC[C@@]2(CC1)CN([C@@H](CO)c1c2c2ccc(OC)cc2n1C)C(=O)c1cccc(F)c1	1.02 ± 0.079	
Cc1noc(C)c1NC(=O)N[C@H]1C=C[C@H](CC(=O)Nc2ccc(-c3ccccc3)cc2)O[C@H]1CO	1.0744 ± 0.00039	
COc1ccc2c3c([nH]c2c1)[C@H](CO)N(C[C@]31CN(C1)C(=O)Cc1cccnc1)S(C)(=O)=O	1.08 ± 0.04	
C/C=C/c1ccc([C@H]2[C@H]3CNC[C@@H]2N3C(=O)Nc2ccc3c(c2)OCO3)cc1	1.05 ± 0.093	
COc1ccccc1NC(=O)N1C[C@@H]2N[C@H](C1)[C@H]2c1ccc(/C=C/c2ccccc2)cc1	0.976 ± 0.048	
O=C(NC[C@@H]1[C@@H](c2ccccc2)[C@H](CO)N1Cc1ccccn1)C1CCCC1	1.05 ± 0.068	
CC(C)NC(=O)N1[C@H](C#N)[C@H](c2ccc(C#CC3CCCCC3)cc2)[C@@H]1CO		0.822 ± 0.041
C/C=C/c1ccc([C@H]2[C@@H](CNC(=O)CC3CC3)N(C(=O)CC)[C@H]2CO)cc1	1.05 ± 0.054	
CC(C)C#Cc1ccc([C@H]2[C@@H](CO)N3C(=O)CN(C(=O)c4ccc5c(c4)OCO5)C[C@@H]23)cc1	1.03 ± 0.021	
C[C@H]1CN([C@@H](C)CO)C(=O)c2c(c3ccccc3n2C)-c2ccccc2CO[C@H]1CN(C)S(=O)(=O)c1ccc(Cl)cc1		0.738 ± 0.023
COc1cccc(S(=O)(=O)N(C)C[C@@H]2OCc3ccccc3-c3c(n(C)c4ccccc34)C(=O)N([C@@H](C)CO)C[C@H]2C)c1	0.977 ± 0.016	
COc1ccc(NC(=O)N2CC[C@@]3(CC2)CN([C@@H](CO)c2c3c3ccc(OC)cc3n2C)C(=O)C2CCC2)cc1	0.897 ± 0.041	
C[C@@H]1CN([C@H](C)CO)S(=O)(=O)c2ccc(C#Cc3cccc(F)c3)cc2O[C@H]1CN(C)S(=O)(=O)c1cn(C)cn1	0.803 ± 0.052	
CCS(=O)(=O)Nc1ccc2c(c1)C(=O)N(C)C[C@H](OC)[C@H](C)CN(CC1CCCCC1)[C@H](C)CO2	0.995 ± 0.1	

Structure (SMILES)	viability index [1]	viability index [2]
C[C@@H]1CN([C@@H](C)CO)C(=O)c2c(c3ccccc3n2C)-c2ccccc2CO[C@@H]1CN(C)C(=O)Nc1ccccc1C(F)(F)F	0.955 ± 0.039	
C[C@@H]1CCCCO[C@H](CN(C)C(=O)NC2CCCCC2)[C@@H](C)CN([C@H](C)CO)C(=O)c2cc(N(C)C)ccc2O1	1.14 ± 0.11	
COc1ccc(CN2C[C@]3(CN(C3)S(=O)(=O)c3ccc(C)cc3)c3c([nH]c4cc(OC)ccc34)[C@H]2CO)cc1	0.793 ± 0.014	
COCC#Cc1ccc([C@H]2[C@H]3CN(C(=O)C4CCCCC4)CC(=O)N3[C@H]2CO)cc1	1.01 ± 0.034	
C/C=C/c1ccc2n(c1=O)C[C@@H]1N[C@H]2[C@H](C(=O)NC2CCCC2)[C@H]1CO.C/C=C\c1ccc2n(c1=O)C[C@@H]1N[C@H]2[C@H](C(=O)NC2CCCC2)[C@H]1CO	1.04 ± 0.018	
C[C@@H]1CN([C@@H](C)CO)C(=O)c2ccccc2-c2ccccc2CO[C@@H]1CN(C)Cc1cccc(C(=O)O)c1	0.974 ± 0.098	
CC(C)NC(=O)N1Cc2cc(C(=O)NC3Cc4ccccc4C3)nc(-c3cccc(-c4cccnc4)c3)c2[C@H]1CCO	0.764 ± 0.091	
Cc1ccc(OC(=O)N(C)C[C@@H]2OCc3ccccc3-c3ccccc3C(=O)N([C@H](C)CO)C[C@@H]2C)cc1	0.993 ± 0.036	
O=C(C[C@@H]1C=C[C@H](NC(=O)Nc2ccccc2F)[C@@H](CO)O1)NCc1ccc(-c2ccccc2)cc1	1.11 ± 0.14	
C[C@H]1CN([C@@H](C)CO)C(=O)Cc2cc(NC(=O)CCC(F)(F)F)ccc2O[C@H]1CN(C)CC1CC1	1.0278 ± 0.00041	
CC[C@H]1C/C=C/C[C@@H](C)Oc2ccccc2C(=O)N(C)[C@H](C)C(=O)N1.CC[C@H]1C/C=C\C[C@@H](C)Oc2ccccc2C(=O)N(C)[C@H](C)C(=O)N1	1.04 ± 0.086	
COc1ccc2c3c([nH]c2c1)[C@H](CO)N(C[C@]31CCN(Cc2cncnc2)CC1)C(=O)CN(C)C	0.991 ± 0.06	
Cc1ccccc1-c1ccc2c(c1)O[C@H](CN(C)C(=O)Nc1ccc(C(F)(F)F)cc1)[C@H](C)CN([C@H](C)CO)S2(=O)=O	0.988 ± 0.082	
CO[C@@H]1CN(C)C(=O)c2cc(NC(=O)Nc3cc(F)ccc3F)ccc2OC[C@H](C)NC[C@H]1C	1.022 ± 0.01	
COc1ccccc1C#Cc1ccc([C@H]2[C@@H](C#N)N(C(=O)C3CCC3)[C@@H]2CO)cc1	1.05 ± 0.038	
CN1[C@@H]2Cn3c(ccc(-c4ccncc4)c3=O)[C@H]1[C@@H](C(=O)N1CCC(Cc3ccccc3)CC1)[C@@H]2CO	1.11 ± 0.041	
CNC[C@@H]1OCCCC[C@@H](C)Oc2ccc(NC(=O)Nc3ccc(OC)cc3)cc2C(=O)N([C@H](C)CO)C[C@H]1C	1.05 ± 0.011	
COCC#Cc1ccc([C@@H]2[C@@H](CO)N3C(=O)CN(C(=O)Nc4ccccc4F)C[C@@H]23)cc1	1.02 ± 0.025	
CN1CCN(C(=O)c2cc3c(c(-c4cccc(C5=CCCC5)c4)n2)[C@@H](CCO)N([S@](=O)C(C)(C)C)C3)CC1	0.991 ± 0.024	
N#C[C@H]1N[C@H](CO)[C@@H]1c1ccc(C#Cc2ccccc2F)cc1	1.07 ± 0.076	
CO[C@@H](CN(C)C(=O)c1cc(Cl)cc(Cl)c1)[C@@H](C)CN(C(=O)Nc1ccc(F)cc1)[C@@H](C)CO	1.04 ± 0.018	
COCc1cn(CC[C@H]2CC[C@H](NC(=O)Nc3c(C)noc3C)[C@@H](CO)O2)nn1	0.927 ± 0.067	
CCCNC(=O)N1C[C@@H](O)COC[C@H]2O[C@@H](CC(=O)OC)CC[C@@H]21	1.14 ± 0.053	
